Bioassay records: PubChem, several laboratories
CHT inh: inhibitors of human choline transporter CHT; CHT-expressing cells, membrane potential dye, choline response; active compounds read low; B-score at 10 µM; hit rate 0.86% among 310,000; AID 488975, 2010;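 active = B-score over 3 SD under the library average, and starting fluorescence ratio not unusually high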;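 note: choline stimulus applied at its EC90 after an EC20 pre-addition; B-score computed on integrated fluorescence ratio after choline addition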
EP2 antag: human EP2 receptor antagonists, primary screen, TR-FRET cAMP, C6 glioma cells. Prostaglandin E2 receptor EP2 subtype (Homo sapiens), P43116. C6 glioma cells expressing human EP2; cells stimulated with saturating PGE2. inhibition, % at 25 µM. hit rate 0.52% among 260,000;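 active = percent inhibition above 40 after rounding to a whole number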;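 note: rat C6 glioma host cells with rolipram phosphodiesterase inhibitor present; the protocol text gives 20 µM as final concentration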
Target sequence (P43116 whole entry, looked up): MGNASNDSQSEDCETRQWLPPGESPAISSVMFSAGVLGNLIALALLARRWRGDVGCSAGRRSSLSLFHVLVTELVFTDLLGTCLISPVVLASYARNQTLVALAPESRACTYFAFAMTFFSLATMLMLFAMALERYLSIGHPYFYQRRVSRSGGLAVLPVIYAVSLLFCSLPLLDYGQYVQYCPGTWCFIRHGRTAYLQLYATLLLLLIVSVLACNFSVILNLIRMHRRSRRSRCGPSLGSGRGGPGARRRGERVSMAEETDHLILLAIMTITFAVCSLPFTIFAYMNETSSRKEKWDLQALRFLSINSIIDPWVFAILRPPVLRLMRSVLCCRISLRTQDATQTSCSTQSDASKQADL
CHT PAM: CHT positive allosteric modulators, primary screen, cell-based, membrane potential dye, choline EC20; High affinity choline transporter 1 (Homo sapiens), Q9GZV3; CHT-expressing cells; active compounds read high; LV-AA mutant CHT in HEK293 cells; B-score at 10 µM; hit rate 0.49% among 310,000;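 active = initial fluorescence not abnormally high and integrated response B-score, plate-corrected, over 3 SD above library mean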
EP2 mod: EP2 receptor modulators, cAMP readout, primary screen, cell-based, HTRF cAMP, PGE2 stimulation | Prostaglandin E2 receptor EP2 subtype (Homo sapiens), P43116 | EP2-expressing cells, cAMP HTRF FRET, PGE2 co-stimulation | induction, % at 25 µM | hit rate 0.83% among 260,000;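 active = compounds whose cAMP rise, as percent of the full-agonist control response, exceeds 60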;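 note: rat C6 glioma line stably carrying human EP2 under a CMV promoter; the protocol text gives 20 µM as final concentration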
CHT block conf: CHT inhibitors, confirmation, cell-based, membrane potential dye, duplicate; AID 493221, 2011; shares compounds with CHT inh; CHT-expressing cells, choline membrane potential dye; LV-to-AA substituted CHT, HEK293 cells; hit rate 70% among 2,400; CHT activity remaining % of control (active compounds read low), % at 10 µM;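 active = choline transporter activity left, mean of duplicates at 10 µM, below buffer-only control mean minus 3 SD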;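 note: depolarization triggered by choline at its EC90 following an EC20 pre-addition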
HEK293 MPD ctr: membrane potential effects in parental HEK293, counter-screen for CHT inhibitor project, cell-based, membrane potential dye. shares compounds with CHT inh. choline response; active = decrease or increase beyond buffer ±3SD. membrane potential ratio readout (active if shifted either direction beyond buffer ±3SD; no single direction) at 10 µM. hit rate 4% among 2,400;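 note: parental cells lack the transporter so any hit is non-specific; ratio is peak minus trough fluorescence over baseline after EC90 choline challenge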
Of the large screens only hits and unclear results are named; the others gave an inactive call (follow-up assays come after a bar, where shown). Shown are actives, neighbours in structure and some others; about 2.1% of the full set was active somewhere.

Cc1ccc(CS(=O)Cc2ccc(C(=O)NC3CCCCCC3)o2)cc1 (stereo unspecified)	CHT inh -9.45 (no result: EP2 antag, EP2 mod) | CHT block conf 36.2% | HEK293 MPD ctr inactive
CC(CCc1ccco1)N(C)S(=O)(=O)c1csc(C(N)=O)c1 (stereo unspecified)	none (no result: EP2 antag, EP2 mod)
CC(=O)c1ccc(S(=O)(=O)N(C)C(C)CCc2ccco2)cc1 (stereo unspecified)	CHT inh -5.6 (no result: EP2 antag, EP2 mod) | CHT block conf 71% | HEK293 MPD ctr inactive
CNC(=O)c1c(O)c2cc(OC)c(OC)cc2[nH]c1=O	none (no result: CHT inh, CHT PAM)
OC(CN1CCC2(CC1)CC(O)c1ccccc1O2)c1ccccc1 (stereo unspecified)	none (no result: CHT inh, CHT PAM)
COc1ccccc1Nc1ncnc2ccc(C)cc12	CHT inh -5.4 | CHT block conf 61% | HEK293 MPD ctr inactive
Cc1ccccc1OCC(O)Cn1c(=N)n(Cc2ccccc2)c2ccccc21 (stereo unspecified)	none
Cc1sc(NC(=O)c2ccco2)nc1-c1ccccc1	CHT inh -9.2 | CHT block conf 53% | HEK293 MPD ctr inactive
Cc1ccccc1NC(=S)NNc1ncc(C(F)(F)F)cc1Cl	none
CCC(Oc1ccccc1)C(=O)Nc1ccc(S(=O)(=O)NCC2CCCO2)cc1 (stereo unspecified)	CHT inh -8.7 | CHT block conf 40% | HEK293 MPD ctr inactive
Cc1nn(S(=O)(=O)c2cccs2)c(C)c1Sc1ccc([N+](=O)[O-])cc1	none
CCc1cc2cc(C)cc(C)c2nc1SCC(=O)NNC(=O)C(C)C	none (no result: CHT inh, CHT PAM)
Cc1oc2ccccc2c1CN1CCc2c(nc(N3CCCCC3)[nH]c2=O)C1	none (no result: CHT inh, EP2 antag, CHT PAM)
COc1ccc(N(C)S(=O)(=O)c2cccc(C(=O)NC3CCCCC3C)c2)cc1 (stereo unspecified)	CHT inh -5.5 | CHT block conf 59% | HEK293 MPD ctr inactive
COc1ccc(-c2ccc(=O)n(CC3CCN(S(C)(=O)=O)CC3)n2)cc1OC	none (no result: CHT inh, CHT PAM)
N#Cc1cc2c(nc1SCC(=O)Nc1ccc(F)cc1)CCCCCC2	none (no result: CHT inh, CHT PAM)
CCCCC(CC)C(=O)NCc1ccccc1OC (stereo unspecified)	CHT inh -5.6 | CHT block conf inactive | HEK293 MPD ctr inactive
O=S(=O)(NCC1CCCO1)c1ccc(Oc2ccccc2)cc1 (stereo unspecified)	CHT inh -5.6 | CHT block conf inactive | HEK293 MPD ctr inactive
Cc1ccc(C)c(Nc2c([N+](=O)[O-])cc(C(=O)N3CC(=O)Nc4ccccc43)cc2[N+](=O)[O-])c1	CHT inh -5.9 | CHT block conf inactive | HEK293 MPD ctr inactive
CCc1ccc(S(=O)(=O)c2n[nH]n3c2nc(=O)c2ccccc23)cc1	CHT inh -4.9 | CHT block conf 8.6% | HEK293 MPD ctr inactive
CCn1c(SCc2cccnc2)nnc1-c1cccc(C)c1	none (no result: CHT inh, CHT PAM)
CCn1c(SCC(=O)N2c3ccccc3CC2C)nnc1C1CC1 (stereo unspecified)	none (no result: CHT inh, CHT PAM)
CCc1ccc2[nH]c(=O)c(CN(C(=S)NCc3ccccc3)C3CCCCC3)cc2c1	none (no result: CHT inh, CHT PAM)
Cc1ccc(S(=O)(=O)Oc2ccc(/C=C3/C(=N)N4C(=NC3=O)SN=C4S(C)(=O)=O)cc2)cc1	CHT inh -6.13 (no result: EP2 antag, EP2 mod) | CHT block conf 47.7% | HEK293 MPD ctr inactive
O=CN/C=C/c1cc(O)ccc1O	CHT inh -7.4, EP2 antag 111 | CHT block conf 48% | HEK293 MPD ctr inactive
Cn1c(-c2ccc(F)cc2)cnc1NCc1ccccc1	CHT inh -5.03 | CHT block conf inactive | HEK293 MPD ctr inactive
Cc1ccc(C(=O)/C=C/C(=O)O)cc1	CHT inh -5.8 | CHT block conf 26% | HEK293 MPD ctr inactive
Cc1[nH]c2ccccc2c1N=Nc1c(C)n(C)n(-c2ccccc2)c1=O	CHT inh -13 | CHT block conf inactive | HEK293 MPD ctr inactive
COc1ccc(NC(=O)C2=C(C)NC(=O)NC2c2cccc(O)c2)cc1 (stereo unspecified)	none (no result: CHT inh, CHT PAM)
CCCCCn1c(=O)c(F)cn(Cc2ccc(OC)c([N+](=O)[O-])c2)c1=O	CHT inh -7.56 | CHT block conf 53.6% | HEK293 MPD ctr inactive
COc1ccc(OC)c(S(=O)(=O)N2CCN(CC(=O)c3ccco3)CC2)c1	none (no result: CHT inh, CHT PAM)
O=C(Nc1ccccc1N1CCOCC1)c1cccc(NS(=O)(=O)c2ccc(F)c(F)c2)c1	CHT inh -5.5 | CHT block conf inactive | HEK293 MPD ctr inactive
Cc1c(Br)c([N+](=O)[O-])nn1CC(=O)NCc1ccco1	none
